Results taken from PubChem BioAssay (NCATS).
Inconclusive results are not listed. Calls of active or inactive are those of the source. Unless noted, the call rests on the fitted dose curve; in most records, active means well fitted curve in the direction sought with a large enough effect; inconclusive means small, poorly fitted or top-dose-only effect, or another doubt; inactive means no such curve, though single readings can be large; an effect the other way counts as inactive or inconclusive.

Tests used:
[1] = Primary qHTS for inhibitors of nuclear receptor binding SET domain protein 2 (NSD2) in an isogenic RCH-ACV NSD2 p.E1099K mutant (9B) (AID 1645876); further: nearly all actives have a fitted effect of over 70% in size; further: potency means the concentration at half of the fitted maximal effect
[2] = Primary qHTS for inhibitors of nuclear receptor binding SET domain protein 2 (NSD2) in an RCH-ACV wild type WT cells (2C) (AID 1645877); further: nearly all actives have a fitted effect of over 70% in size; further: potency means the concentration at half of the fitted maximal effect
[3] = target: Glutathione peroxidase 1 (Homo sapiens) (UniProt P07203); assay: Primary qHTS Assay for Inhibitors of Recombinant Selenoprotein Glutathione Peroxidase 1 (GPX1) (AID 1845191); further: nearly all actives have a fitted effect of over 65% in size
Sequence of Glutathione peroxidase 1 (Homo sapiens) (P07203 whole entry, looked up): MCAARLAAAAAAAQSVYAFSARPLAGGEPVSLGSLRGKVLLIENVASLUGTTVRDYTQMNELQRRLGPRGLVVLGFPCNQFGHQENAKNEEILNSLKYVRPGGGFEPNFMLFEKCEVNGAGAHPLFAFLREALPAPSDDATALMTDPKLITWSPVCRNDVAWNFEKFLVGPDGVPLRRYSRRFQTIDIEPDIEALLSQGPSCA
Procedure, shortened: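 Recombinant GPX1 (10 nM final) was preincubated with compound for 30 min at room temperature, then reacted with 1 mM GSH, 0.5 mM CHP, 0.5 mM NADPH and 100 nM glutathione reductase; NADPH fluorescence (340/450 nm) was read at 0 and 15 min.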

[4] = target: Phospholipid hydroperoxide glutathione peroxidase GPX4 (Homo sapiens) (UniProt P36969); assay: Primary qHTS Assay for Inhibitors of Recombinant Selenoprotein Glutathione Peroxidase 4 (GPX4) (AID 1845192); details: outcome: dose series up to 50 µM unless noted; further: on the % scale 0 is the no-effect control and ±100 the full control effect; nearly all actives have a fitted effect of over 65% in size
Sequence of Phospholipid hydroperoxide glutathione peroxidase GPX4 (Homo sapiens) (P36969 whole entry, looked up): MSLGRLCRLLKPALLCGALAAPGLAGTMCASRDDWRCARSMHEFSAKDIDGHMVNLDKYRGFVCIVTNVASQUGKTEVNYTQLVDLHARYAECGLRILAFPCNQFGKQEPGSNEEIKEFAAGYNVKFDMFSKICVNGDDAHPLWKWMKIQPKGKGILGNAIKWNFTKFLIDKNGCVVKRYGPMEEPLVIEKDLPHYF
Procedure, shortened: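 GR-coupled readout: 100 nM GR, 1 mM GSH, 0.5 mM NADPH; NADPH fluorescence (ex 340/em 450 nm) read at t=0 and after 15 min RT. GPX4 200 nM, preincubated 30 min with compound; substrate 0.5 mM CHP.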

[5] = qHTS drug screen for cell cycle checkpoint inhibitors in PARPi-resistant BRCA-mutant ovarian cancer cell lines. (AID 1963452; calls by dose curve); details: PEO1/OlaR viability, CellTiter-Glo luminescence, 96 h, stronger effect = lower value
Procedure, shortened: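 PEO1, PEO4 and PEO1/OlaR ovarian cancer cells, 600 per well, exposed 96 h at 37C to a dilution series. Viability read by CellTiter-Glo luminescence, normalized to DMSO and empty wells; activity summarized as Z-AUC.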

[6] = qHTS assay to identify inhibitors of the type 1 interferon - major histocompatibility complex class I in skeletal muscle: Counter screen cell viability and HiBit confirmation (AID 1347412); details: iHSKM muscle cells + IFN-b, HiBiT or CellTiter-Glo, 24 h; for activity change, negative = inhibition: Viability, at 45.9 µM (top of the series); further: potency means the concentration at half of the fitted maximal effect; on activity change, negative = inhibition: on the % scale 0 is the no-effect control and ±100 the full control effect; on all read-outs here: nearly all actives have a fitted effect of over 60% in size
Procedure, shortened: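 CRISPR HLA-B*08:01-HiBit immortalized human myoblasts (C25cl48) stimulated with 4 ng/ml IFN-beta and compounds (12-point 1:3, top 46 uM final) for 24 h at 37 C. Duplicate plates read by HiBit lytic luminescence or CellTiter Glo ATP.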

[7] = qHTS to identify inhibitors of the type 1 interferon - major histocompatibility complex class I in skeletal muscle: primary screen against the NCATS Mechanism Interrogation Plate v5.0 (MIPE) Libary (AID 1347411);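 further: plate controls were vehicle for no effect and reference inhibitor for full effect; nearly all actives have a fitted effect of over 65% in size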
Procedure, shortened: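 Immortalized human myoblasts (C25cl48) with HiBit knocked into endogenous HLA-B*08:01 were stimulated with 4 ng/ml IFN-beta and given compounds in 11-point 1:3 titration from 46 uM. After 24 h at 37 C, lytic HiBiT luminescence was read.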

[8] = measured here: PEO1 parental Z-AUC

Compound	Potency [1]	Potency [2]	Potency [3]	Potency [4]	Z-AUC [5]	Z-AUC [5, 8]	Z-AUC ([5]; measured here: PEO4 Z-AUC)	Potency ([6]; HiBiT)	activity change, negative = inhibition [6]	Potency [7]
Cc1cc(O)c(-c2ccc([C@@H](C)CN)cc2)c2c1[nH]c(=O)c1sccc12	inactive	inactive	inactive	inactive	-2.55 (inactive)	-2.78	-2.98	39.4 nM (active)	-14.1% (inactive)	–
Cn1cc(-c2ccc(-c3cncc(Cl)c3N3CCC4(CCNC4=O)CC3)cc2)cn1	8330 nM (active)	833 nM (active)	inactive	inactive	-1.1 (inactive)	-0.614	-1.18	–	-3.23% (inactive)	–
C=CC(=O)Nc1cc(N2CCN(CC)CC2)ccc1Nc1cc(N(C)C(=O)Nc2c(Cl)c(OC)cc(OC)c2Cl)ncn1	–	–	inactive	–	1.02 (inactive)	0.686	0.736	–	–	inactive
C[C@@H](O)[C@@H]1NC(=O)[C@H](CCCCN)NC(=O)[C@@H](Cc2c[nH]c3ccccc23)NC(=O)[C@H](Cc2ccccc2)NC(=O)[C@@H](NC(=O)[C@H](N)Cc2ccccc2)CSSC[C@@H](C(=O)N[C@H](CO)[C@@H](C)O)NC1=O	–	–	inactive	–	0.896 (inactive)	0.495	0.728	–	–	inactive
